# Source: PubChem BioAssay (National Center for Advancing Translational Sciences (NCATS))
# In the library only some 10% were active in any assay of this set; here they are far more common.
# SW480 rerep – DNA re-replication induction in SW480 cells; Potency, µM (doses to about 46.1 µM), for the others: at the highest dose re-replication activation, usual class: activators; SW480 DNA re-replication, Hoechst DNA content imaging, 48 h; 340,000 tested, 1.8% active; also: % of control where 0% means no effect; nearly all actives have a fitted effect of over 55% in size
#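 SW480 cells exposed to compounds for 48 hr at 37 C, 5% CO2, then Hoechst-stained 40 min. Nuclear DNA content imaged by fluorescence scanning (405 nm excitation, 500-530 nm emission); re-replication scored as increased high-intensity nuclei.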
# RORgamma inh – inhibitors of mouse ROR gamma transcriptional activity; Drosophila S2 Gal4-RORgamma UAS-luciferase reporter, 20 h; Potency, µM (highest dose often 53.6 µM), for inactives: at the highest dose activity change, negative = inhibition, actives largely listed as inhibitors; P51450; 310,000 tested, 5.4% active; AID 2551; also: % is scaled to controls: 0 for no effect and ±100 for the full control effect; nearly all actives have a fitted effect of over 60% in size
# Target sequence (P51450 whole entry, looked up, the tested form may be a part): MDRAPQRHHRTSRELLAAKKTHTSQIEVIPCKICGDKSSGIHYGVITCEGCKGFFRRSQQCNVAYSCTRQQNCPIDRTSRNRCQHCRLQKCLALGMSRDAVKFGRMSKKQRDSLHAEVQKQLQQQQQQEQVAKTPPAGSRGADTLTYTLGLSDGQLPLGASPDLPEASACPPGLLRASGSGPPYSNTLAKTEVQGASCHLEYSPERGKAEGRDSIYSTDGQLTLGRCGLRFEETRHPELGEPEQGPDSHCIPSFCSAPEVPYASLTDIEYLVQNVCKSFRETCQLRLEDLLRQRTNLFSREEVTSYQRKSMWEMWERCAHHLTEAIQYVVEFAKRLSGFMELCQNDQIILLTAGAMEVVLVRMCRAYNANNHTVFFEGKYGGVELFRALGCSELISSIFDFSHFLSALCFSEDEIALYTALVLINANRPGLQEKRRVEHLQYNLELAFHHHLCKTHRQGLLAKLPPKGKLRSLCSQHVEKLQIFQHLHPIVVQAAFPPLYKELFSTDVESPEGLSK
#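 Drosophila Schneider cells stably carrying a metallothionein-driven Gal4 DBD–ROR gamma fusion and a UAS-Photinus luciferase reporter were exposed to compound for 1 hr, then induced with copper sulfate (700 uM final) for 20 hr at ambient temperature before luminescence reading.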
# VP16 counter – inhibits Gal4-VP16 luciferase reporter, ROR gamma counter-screen. AID 2546. Potency, µM (doses to about 53.6 µM), for inactives: at the top dose activity, negative = inhibition, most hits filed as inhibitors. Drosophila S2 Gal4-VP16 UAS-luciferase, luminescence, 20 h. 310,000 tested, 3.5% active;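 also: Gal4-VP16 expression switched on by copper sulfate through the metallothionein promoter; % is scaled to controls: 0 for no effect and ±100 for the full control effect; nearly all actives have a fitted effect of over 50% in size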
# MCF10A rereplic – inducers of DNA re-replication in MCF 10A breast cells | MCF 10A DNA re-replication, Hoechst nuclear intensity, 48 h | Potency, µM (titrated, usually from 46.1 µM), for inactives: top-dose activity, positive = re-replication, actives largely listed as activators | 350,000 tested, 2.9% active | AID 624296; also: % of control where 0% means no effect; nearly all actives have a fitted effect of over 50% in size
# KB-V1 cytotox – KB-V1 MDR subline cytotoxicity | 400,000 tested, 3.4% active | Potency, µM (highest dose often 46.1 µM), hits mostly cytotoxic | KB-V1 MDR cells viability, CellTiter-Glo, 72 h | AID 1347076; also: % is scaled to controls: 0 for no effect and ±100 for the full control effect; nearly all actives have a fitted effect of over 60% in size
#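 KB-V1 MDR subline cells in DMEM (phenol-red free, 10% FBS) exposed to compounds in qHTS concentration series for 72 h at 37 degrees C. Viability read by CellTiter-Glo luminescence; concentration-effect curves fitted after normalization and correction.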
# KB-3-1 tox – kills parental KB-3-1 adenocarcinoma cells; Potency, µM (highest dose often 46.1 µM), most hits filed as cytotoxic; 400,000 tested, 1.4% active; KB-3-1 viability, CellTiter-Glo ATP luminescence, 72 h; also: % is scaled to controls: 0 for no effect and ±100 for the full control effect; nearly all actives have a fitted effect of over 60% in size
#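 KB-3-1 cells, DMEM (no phenol red) + 10% FBS; compound by pin transfer, 72 h, 37 °C. Readout: CellTiter-Glo luminescence after 10 min. Data normalized, curve-fitted.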
# The depositor's hits bear a star; i = inactive; ? = inconclusive; nt = not tested or not shown; ! = a repeat was not active; [ ] = dose if it differs, or a comment. Calls follow the shape of the dose curve; as a rule, active = well fitted curve in the direction sought with a large enough effect; inconclusive = small, poorly fitted or top-dose-only effect, or another doubt; inactive = no such curve, though single readings can be large; an effect the other way counts as inactive or inconclusive. Potency is read from the fitted curve at half-maximal effect.
SMILES,SW480 rerep,RORgamma inh,VP16 counter,MCF10A rereplic,KB-V1 cytotox,KB-3-1 tox
c1cc2c3c(c1)ccc1cccc(c13)C2,nt,8%,3%,nt,nt,nt
C[C@@]12C=CC(=O)C=C1CC[C@@H]1[C@@H]2[C@H](O)C[C@]2(C)[C@@H]1CC[C@]2(O)C(=O)CO,nt,3%[16.9 µM],-4%[17 µM],nt,nt,nt
O=C(NCCCN1CCN(c2cccc(Cl)c2)CC1)c1nc(-c2ccncc2)no1,-1%,43%,-11%,21%,4.1µM*,i
COc1ccc(NC(=O)CSc2ccc3nc(-c4ccccc4)cn3n2)c(OC)c1,nt,nt,nt,nt,i,?
c1ccc(-c2nc3ccccc3[nH]2)nc1,21%,5.6µM*,6.3µM*,-23%,i,i
COc1ccc(/C=N/NC(C)(C)C)c(OC)c1,0%,1%,-13%,7%,i,i
O=C(Nc1ccnn1C1CCNCC1)c1ccc2c(c1)OCO2,14%,nt,nt,?,i,?
COc1ccc(C)cc1NS(=O)(=O)c1ccc2c3c(cccc13)C(=O)N2,nt,nt,nt,nt,?,i
N#Cc1cc2cc3c(cc2nc1SCC(=O)N1CCOCC1)OCO3,-2%,0%,-18%,2%,i,i
CCNC(=O)Cc1ccc(NC(=O)N2CCCCc3ccccc32)cc1,nt,nt,nt,nt,i,i
COc1cc(/C=C/C(=O)c2ccc(NS(=O)(=O)c3ccc(C)cc3)cc2)ccc1OC(F)F,?,?,?,23µM*,?,i
CS(=O)(=O)N(CC(=O)NCCc1ccccc1)C1CCCCC1,-5%,-3%,-1%,1%,23µM*,i
CC(=O)OCC(=O)[C@@]12OC3(CCCC3)O[C@@H]1C[C@H]1[C@@H]3CCC4=CC(=O)C=C[C@]4(C)[C@@]3(F)[C@@H](O)C[C@@]12C,0.26µM*!,8.9µM*,-8%,?,i,i
CC1(CC(=O)N/N=C/c2cc([N+](=O)[O-])c(O)cc2O)OCCO1,?,5.6µM*,?,-1%,i,i
Cn1c(=S)[nH]c2ccccc21,-16%,13µM*,?,-177%[0.0737 µM],?,i
CCOc1ccc(NC(=S)NCc2ccc3c(c2)OCO3)cc1,-55%,7.9µM*,?,0%,i,i
CN(Cc1ccccc1)c1nc2c(c(=O)n(C)c(=O)n2C)n1CCCc1ccccc1,-2%,20%,1%,26µM*,i,i
Cc1nc2cccnc2n1C1CCN(S(=O)(=O)c2ccc(C(C)C)cc2)CC1,nt,nt,nt,nt,i,i
Brc1ccc(-c2ccc(CNCCSc3nnnn3-c3ccccc3)o2)cc1,nt,nt,nt,nt,i,i
CCOC(=O)c1ccc(N2C(=O)c3n[nH]c(-c4ccco4)c3C2c2cccc([N+](=O)[O-])c2)cc1 (centres undefined),16%,0%[10 µM],-11%,?,18µM*,?
CC1CCN(S(=O)(=O)CCNC(=O)c2ccccc2)CC1,-4%,nt,nt,8%,13µM*,i
Oc1c(C(c2ccc(Cl)cc2Cl)N2CCCC2)sc2nc(-c3ccco3)nn12 (centres undefined),nt,nt,nt,nt,i,i
Cc1cc(/C=C2/NC(=O)N(Cc3ccccc3F)C2=O)c(C)n1-c1ccccn1,0.82µM*,?,12%,?,?,i
Cc1cc(S(=O)(=O)N2CCN(Cc3noc(CCC(=O)N4CCCCC4)n3)CC2)ccc1F,nt,nt,nt,nt,i,i
COc1ccc(-c2nnc(SCC(=O)Nc3cc(C)on3)o2)cc1,-2%,11µM*,?,-4%,i,i
SMILES,SW480 rerep,RORgamma inh,VP16 counter,MCF10A rereplic,KB-V1 cytotox,KB-3-1 tox
CCN(CCCNC(=O)C1CCN(S(=O)(=O)CC)CC1)c1ccccc1,10%,1%,-2%,2.9µM*,i,i
O=C1C(NS(=O)(=O)c2ccc(Br)cc2)=C(N2CCCCC2)C(=O)c2ccccc21,-2%,-44%,?,1%,i,i
COc1ccc(/C=C2\CCC(C3CCCC3)C2=O)cc1 (centres undefined),-1%,30%,1%,-8%,i,i
CC(Oc1ccc(F)cc1)C(=O)Nc1ccc(S(=O)(=O)NC2=NCCCCC2)cc1 (centres undefined),24%,nt,nt,-3%,i,i
N#CC(c1ccccc1)C1CCN(Cc2ccccc2)CC1 (centres undefined),-1%,-3%,3%,13%,21µM*,i
Cc1ccccc1NC(=O)c1c(C)oc2ccc(O)c(CN3CCCC(C)C3)c12 (centres undefined),nt,nt,nt,nt,?,i
Cc1nn(-c2ccccc2)c(Cl)c1CN(C(=O)CCl)c1cccc2ccccc12,?,14µM*,?,?,?,18µM*
Cc1nc2ccc3nc(NC(=O)c4ccc5c(c4)OCCO5)sc3c2s1,-7%,-37%,-2%,-1%,i,i
O=c1c2c3c(sc2n(Cc2ccc(F)cc2Cl)c(=O)n1-c1ccc(Cl)cc1)CCC3,nt,nt,nt,nt,i,i
COc1ccc(/C=N/Nc2cc(C)nc(-n3nc(C)cc3C)n2)c(OC)c1,?,0.2µM*,0.28µM*,?,?,i
COC(=O)c1ccccc1NC(=O)C1(c2cccs2)CCOCC1,nt,nt,nt,nt,i,i
COc1ccc2c(c1)O[C@H](c1ccc3c(c1)OCO3)[C@@H](OC(=O)Nc1ccc(C)c(Br)c1)C2=O,nt,?,-1%,nt,nt,nt
Cc1ccc(C)c(NC(=S)Nc2cccc3cnccc23)c1,13µM*,?,9%,?,?,?
O=C(COc1ccccc1Cl)Nc1cc(-c2ccccc2F)nn1-c1ccccc1,nt,nt,nt,nt,?,i
CC(C)([CH2][Sn]([CH2]C(C)(C)c1ccccc1)([CH2]C(C)(C)c1ccccc1)[O][Sn]([CH2]C(C)(C)c1ccccc1)([CH2]C(C)(C)c1ccccc1)[CH2]C(C)(C)c1ccccc1)c1ccccc1,nt,-1%,-15%,nt,nt,nt
Cc1ccccc1NC(=O)C(=O)NC(C)CCc1ccccc1 (centres undefined),-7%,-29%,-12%,15%,i,i
COc1ccc(/C=C/c2c(-c3ccc(OC)cc3)sc3ccc(N4CCOCC4)cc23)cc1,1%,3%,2%,8.2µM*,i,i
COc1ccc(NC(=S)Nc2cccc(C(F)(F)F)c2)c(C)c1,3%,10µM*,?,0%,i,i
C=CCn1c(CNc2ccccc2)nnc1SCC(=O)N/N=C/c1ccccc1O,?,10µM*,16µM*,43%,i,i
